Screen size: about 96,000 compounds; about 20,000 (21%) were called active. These entries were drawn from the full list. A number with no mark means an inactive call.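 The calls were made as follows: active = CYP2C19 inhibition above a set limit at 5 µM in the primary screen (cut at about 50% in these data); inactive = the rest.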
Molecular target: Cytochrome P450 2C19 (Homo sapiens) (UniProt P33261)
Assay: blockers of cytochrome P450 2C19 activity – biochemical, luminescence, ADME assay, primary screen (AID 778);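 also: plate controls were negative control wells for no effect and 2.5 mM tranylcypromine positive control for full effect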
Conditions: CYP2C19 Supersomes, luciferin-H EGE luminescence, 30 min; at 5 µM; hits give high values

Sequence of Cytochrome P450 2C19 (Homo sapiens) (P33261 whole entry, looked up): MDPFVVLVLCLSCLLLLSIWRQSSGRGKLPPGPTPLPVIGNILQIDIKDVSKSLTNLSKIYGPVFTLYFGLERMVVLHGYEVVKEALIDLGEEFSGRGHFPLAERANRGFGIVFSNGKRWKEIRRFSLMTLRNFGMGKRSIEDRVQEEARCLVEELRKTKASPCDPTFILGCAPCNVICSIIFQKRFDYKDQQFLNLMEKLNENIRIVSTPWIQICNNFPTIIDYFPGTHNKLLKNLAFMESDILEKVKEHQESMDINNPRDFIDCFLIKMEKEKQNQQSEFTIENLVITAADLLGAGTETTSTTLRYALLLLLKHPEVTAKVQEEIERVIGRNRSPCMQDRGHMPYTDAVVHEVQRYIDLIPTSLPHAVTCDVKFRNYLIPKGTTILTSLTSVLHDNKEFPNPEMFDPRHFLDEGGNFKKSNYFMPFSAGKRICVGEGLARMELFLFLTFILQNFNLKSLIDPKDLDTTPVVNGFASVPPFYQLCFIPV

First: Cc1ccccc1N/N=C/c1ccc(N2CCOCC2)cc1
Second: Cc1onc(-c2ccccc2)c1C(=O)N1CCOCC1
The inhibition of the first is higher: 23.7% for the first, 1.4% for the second.

Going from CCOc1ccccc1/C=c1\sc2nc(-c3ccco3)nn2c1=O to Cc1cccc(NC(=O)/C(=C\c2ccco2)NC(=O)c2ccccc2)c1, the inhibition falls from 15.4% to 13.6%.

First: O=C(NC1CCCCC1)C1CC(=O)N(CCc2ccccc2)C1 (stereo unspecified)
Second: CN(CCCNC(=O)CN1C(=O)CC(C)(C)S(=O)(=O)c2ccccc21)C1CCCCC1
The inhibition of the first is lower: -5.3% for the first, 9.9% for the second.

First: O=C(NCc1ccco1)c1cc(-c2cccnc2)nc2ccc(Cl)cc12
Second: Cc1ccoc1C(=O)Nc1cccc(Oc2ccccc2)c1
The inhibition of the first is lower: 0.7% for the first, 5.3% for the second.

First: O=C(NCCCN1CCN(C2CCCCC2)CC1)Nc1ccccc1C(F)(F)F
Second: Cc1c(CN2CCC(C)CC2)c(=O)n(-c2ccccc2)n1C
The inhibition of the first is lower: -6.6% for the first, -0.1% for the second.

Compared with Cc1ccc(CNC(=O)C2CCCN(S(C)(=O)=O)C2)cc1 (stereo unspecified), Cc1nnc(SCC(=O)NCc2ccccc2)s1 is lower in inhibition: 26.6% for the first, -3.1% for the second.

First: O=C(Nc1ccccc1[N+](=O)[O-])C1C(c2ccccc2)=C1c1ccccc1
Second: Cc1ccc(N2C(=O)C3C(c4ccccc4)(C2=O)C3(c2ccccc2)c2ccccc2)cc1 (stereo unspecified)
The inhibition of the first is higher: 18.5% for the first, 8.1% for the second.

First: CCOC(=O)c1c(-c2cccc(C)c2)csc1NC(=O)c1c(-c2ccccc2)noc1C
Second: CCOC(=O)c1cc(NC(=O)c2cccnc2)cc(C(=O)OCC)c1
The inhibition of the first is higher: 37.7% for the first, 22.9% for the second.

Going from CCOC(=O)c1sc(NC(=O)CSc2ncccn2)c(C#N)c1C to CCOC(=O)c1nc(C)n(-c2ccc(Cl)cc2Cl)n1, the inhibition rises from 6.5% to 16.5%.

First: Cc1cc(C(=O)CC#N)c(C)n1CC(F)(F)F
Second: C=CCn1c(C)cc(C(=O)CN2C(=O)c3ccccc3C2=O)c1C
The inhibition of the first is higher: 17% for the first, 2.9% for the second.

First: CC(C)OCCCNC(=O)CNC(=O)c1cccs1
Second: CCOCCCNS(=O)(=O)Cc1ccccc1
The inhibition of the first is lower: 14% for the first, 42.5% for the second.

Going from CCOc1ccc(C2C(C(=O)O)c3ccccc3C(=O)N2CCN2CCOCC2)cc1 (stereo unspecified) to CCCCOc1ccc(C(C)(O)CCN2CCOCC2)cc1 (stereo unspecified), the inhibition rises from -12.7% to -1.7%.

First: COC(=O)[C@H](C)NC(=O)Nc1ccc(OC(F)(F)F)cc1
Second: CC(C)OC(=O)CN1C(=O)c2ccccc2C1=O
The inhibition of the first is lower: 9.5% for the first, 24% for the second.

Going from Cc1ccc(N2C(=O)S/C(=C/c3cn(C)c4ccccc34)C2=O)cc1 to CCOc1ccc2nc(NCCNS(=O)(=O)c3ccccc3)c(C#N)cc2c1, the inhibition rises from -7.8% to 24.6%.

Compared with COc1ccc(-n2nnnc2SCc2nc(N)nc(N3CCOCC3)n2)cc1, CCc1ccc(-c2nnn(Cc3nn[nH]n3)n2)cc1 is lower in inhibition: 22.5% for the first, 14.2% for the second.

Compared with CCN(CC)Cc1cc(C(C)=O)ccc1O, Cc1nn(C(C)CC(=O)O)c(C)c1C (stereo unspecified) is higher in inhibition: -2.4% for the first, 6.7% for the second.

Compared with Cc1nnc(SCC(=O)N2CCc3ccccc3C2)s1, Cc1cc(=O)n2c3c(cccc13)CCC2 is lower in inhibition: 42.5% for the first, 18.8% for the second.

Going from CCc1c(C)sc(NC(=O)OC)c1C(=O)N1CCOCC1 to CCOC(=O)N1CCN(C(=O)c2cnc3n(c2=O)CCS3)CC1, the inhibition falls from -0.7% to -15.9%.

Going from CC(=O)NNc1cc(=O)c2c(=O)n(C)c(=O)n(C)c2[nH]1 to CCOc1cc2[nH]c(=O)n(CCC(=O)NCc3ccc(OC)cc3)c(=O)c2cc1OCC, the inhibition falls from -1.8% to -6%.

Compared with COc1ccc(/C=C2/S/C(=N/N=C3\CC4CCC3(C)C4(C)C)NC2=O)cc1 (stereo unspecified), O=C(NCC1CCCO1)/C(=C\c1ccco1)NC(=O)c1ccccc1 (stereo unspecified) is lower in inhibition: -9.6% for the first, -11.9% for the second.

In the case of COCCNC(=O)Cn1cc2c(n1)CCCCC2, the inhibition is reported as -6.8%.

O=C(CN1C(=O)CC(c2ccccc2)=Nc2ccccc21)NC1CCCCC1 was tested, and the inhibition was 52.2% (active).
With Cc1onc(-c2ccccc2)c1C(=O)Nc1ccccc1C#N the inhibition was 86.7% (active).
CC(=O)Nc1cccc(NC(=O)c2c(-c3ccccc3)noc2C)c1 was tested, and the inhibition was 67.3% (active).
With CCCOc1ccc(C2c3c(oc4cc(C)c(C)cc4c3=O)C(=O)N2CCCN2CCOCC2)cc1 (stereo unspecified) the inhibition was 69.9% (active).
With COc1ccc(-c2nnn(Cc3nc(N)nc(N4CCCCC4)n3)n2)cc1 the inhibition was 65.2% (active).
With Cc1nnc(SCc2nc3ccccc3nc2C)s1 the inhibition was 52.6% (active).
CC(=O)c1cnc(SCCN2C(=O)c3ccccc3C2=O)nc1C was tested, and the inhibition was 57.8% (active).
With CCOc1ccc(S(=O)(=O)NCCSc2ccccc2)cc1 the inhibition was 98.7% (active).
O=C1C2C3C=CC(C4CC34)C2C(=O)N1/N=C/c1ccc(-c2ccccc2[N+](=O)[O-])o1 (stereo unspecified) was tested, and the inhibition was 72.2% (active).
For C/C(=C\c1ccco1)C1Nc2cccc3cccc(c23)N1, the inhibition was 72.8% (active).

Source: PubChem BioAssay AID778 (Sanford-Burnham Center for Chemical Genomics, 2007)
